Reference: PubChem BioAssay (NCATS)
Several values for one entry are separate records, joined by “and”; a condition that tells them apart may be missing. Equal values may be shown once. Results filed as inconclusive are left out. Values without a mark were called inactive. Activity calls are given as the source filed them. The call rests on the fitted dose curve; in most records, active means well fitted curve in the direction sought with a large enough effect; inconclusive means small, poorly fitted or top-dose-only effect, or another doubt; inactive means no such curve, though single readings can be large; an effect the other way counts as inactive or inconclusive.

What was measured:
[1] = Viability qHTS for spleen associated tyrosine kinase inhibitor (SYKi) naive MV4-11 cells (AID 1963823); further: nearly all actives have a fitted effect of over 40% in size; further: potency means the concentration at half of the fitted maximal effect
Outline: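 Luminescence from CellTiter-Glo, developed 10 min at room temperature, gave viability of MV4-11 cells never exposed to SYK inhibitor. Cells (500/well) had been incubated with compounds for 72 hr under standard culture conditions.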

[2] = Viability qHTS for spleen associated tyrosine kinase inhibitor (SYKi) drug resistant MV4-11 cells (AID 1963824); further: nearly all actives have a fitted effect of over 35% in size; further: potency means the concentration at half of the fitted maximal effect
Outline: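 SYK inhibitor-resistant MV4-11 AML cells, 500 per well, added to predispensed compounds and incubated 72 hr at 37 C, 5% CO2. Viability measured by CellTiter-Glo luminescence after 10 min at room temperature.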

[3] = Cellular viability qHTS for adrenocortical cancer (ACC) cell line NCI-H295R (AID 1963990); further: nearly all actives have a fitted effect of over 60% in size; further: potency means the concentration at half of the fitted maximal effect
Outline: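 Viability of NCI-H295R after 48 h of treatment (final up to 46 uM) measured through cellular ATP luminescence.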

[4] = Quantitative highthroughput screen to assess conditional lethalithy of NOMO1 cells grown in RPMI1640 with untreated serum (RPMI+s) (AID 1963876); further: nearly all actives have a fitted effect of over 35% in size
Outline: (§1)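 Each medium arm—HPLM with 10% dialyzed FBS, or RPMI1640 with 5 mM glucose and 10% untreated or dialyzed FBS—was screened against an 11-point, 3-fold compound titration for 48 h at 37 °C, with CellTiter-Glo luminescence as endpoint.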

[5] = Quantitative highthroughput screen to assess conditional lethalithy of NOMO1 cells grown in RPMI1640 with dialyzed fetal bovine serum (RPMI+ds) (AID 1963877); further: series mostly up to about 46 µM; nearly all actives have a fitted effect of over 30% in size
Outline: as §1

SMILES | Potency [1] | Potency [2] | Potency [3] | Potency [4] | Potency [5]
COCC(=O)O[C@]1(CCN(C)CCCc2nc3ccccc3[nH]2)CCc2cc(F)ccc2[C@@H]1C(C)C | 21.1 µM (active) | 13.3 µM (active) | 16.4 µM (active) |  | 
CC(C)(C)NC(=O)[C@@H]1CN(Cc2cccnc2)CCN1C[C@@H](O)C[C@@H](Cc1ccccc1)C(=O)N[C@H]1c2ccccc2C[C@H]1O | inactive | inactive | inactive |  | 
NC(=O)NC1NC(=O)NC1=O (stereo not given) | inactive | inactive | inactive |  | 
CC(=O)c1ccc(O)c(C(N)=O)c1 | inactive | inactive | inactive |  | 
O=C(/C=C/c1ccc2ccc(C(F)(F)F)cc2n1)c1ccncc1 | 0.934 µM (active) | 0.934 µM (active) | 4.47 µM (active) |  | 
O=C(CCN1CCC(c2ccccc2)C1)c1ccc2c(c1)OCCO2 (stereo not given) | 7.5 µM (active) | 10.6 µM (active) | 6.51 µM (active) |  | 
O=C1Nc2ccc(I)cc2/C1=C/c1cc(Br)c(O)c(Br)c1 | 18.6 µM (active) | 14.8 µM (active) | inactive |  | 
O=C(NCCCNC(=O)c1ccc[nH]c1=O)c1cc(-c2ccccc2)on1 | 4.68 µM (active) | 4.68 µM (active) | 15.8 µM (active) |  | 
Cc1c(C)n(Cc2ccccc2)c2ccc(C(=O)OCCN(C)C)cc12 | 11.9 µM (active) | 11.9 µM (active) | 23.1 µM (active) |  | 
COC(=O)[C@H]1[C@@H](O)[C@@]2(O)c3c(OC)cc(O[C@@H]4O[C@@H]([C@@H](O)CO)CO[C@H]4OC)cc3O[C@@]2(c2ccc(OC)cc2)[C@@H]1c1ccccc1 | 2.35 µM (active) | 1.66 µM (active) | inactive |  | 
NC(=O)c1cnc2[nH]ccc2c1NC1C2CC3C[C@H]1CC(O)(C3)C2 (stereo not given in full) | 0.105 µM (active) | 0.468 µM (active) | inactive |  | 
Cc1c[nH]c(/C=C2\C(=O)Nc3ccccc32)c1CCC(=O)O | 0.468 µM (active) | 1.16 µM (active) and 1.32 µM (active) | inactive |  | 
CC(/C=C/[C@@H]1C[C@]1(C)c1ccc2c(c1)C(C)(C)CCC2(C)C)=C\C(=O)O | 0.0661 µM (active) | 0.468 µM (active) | inactive |  | 
Cc1ccccc1C(=O)Nc1ccc(C(=O)N2CCCC(N(C)C)c3ccccc32)cc1 (stereo not given) | 5.96 µM (active) and 2.91 µM (active) | 4.73 µM (active) and 4.61 µM (active) | 1.64 µM (active) |  | 
O=S(=O)(c1cccc2c(I)cccc12)N1CCCNCC1 | 7.42 µM (active) | 16.4 µM (active) | 25.1 µM (active) |  | 
Oc1ccc(O)cc1 | 11.9 µM (active) | 13.3 µM (active) | inactive |  | 

SMILES | Potency [1] | Potency [2] | Potency [3] | Potency [4] | Potency [5]
NCC1CCN(c2nccc(-c3ccc4ccccc4c3)n2)CC1 | 1.16 µM (active) | 1.16 µM (active) | 10 µM (active) |  | 
CN1CCN(c2cccc(Nc3nc4c(-c5ccc(S(C)(=O)=O)cc5)cccn4n3)c2)CC1 | 146 nM (active) and 132 nM (active) |  |  | inactive | 
CC[N+](CC)(CC)CCOc1ccc(/C=C/c2ccccc2)cc1 | inactive | inactive | inactive |  | 
C[C@H](NC(=O)/C(C#N)=C/c1cccc(Br)n1)c1ccccc1 | 3.72 µM (active) | 2.95 µM (active) | 28.2 µM (active) |  | 
CC(C)Nc1cccnc1N1CCN(C(=O)c2cc3cc(NS(C)(=O)=O)ccc3[nH]2)CC1 | inactive | inactive | inactive |  | 
Cc1cc(O[C@@H](CCC(F)(F)F)c2ccc(C(=O)NCCC(=O)O)cc2)cc(C)c1-c1ccc(C(C)(C)C)cc1 | 13.2 µM (active) | 9.34 µM (active) | 22.4 µM (active) |  | 
CCCCCCCCCCCCCCCC(=O)NCCO | inactive | inactive | inactive |  | 
CNC(=O)Cn1cc(-c2ccc3c(c2)C(F)CC32NC(=O)N(CC(=O)N(Cc3ccc(F)cc3)C(C)C(F)(F)F)C2=O)cn1 (stereo not given) | 0.0417 µM (active) | 0.166 µM (active) | inactive |  | 
O=C(O)Cn1c(C(=O)Nc2nc(-c3ccccc3Cl)cs2)cc2ccccc21 | inactive | inactive | inactive |  | 
COC(=O)C1=C(C)NC(COC(N)=O)=C(C(=O)OC(C)C)C1c1cccc(Cl)c1Cl (stereo not given) | 21.1 µM (active) | 14.6 µM (active) | 20.6 µM (active) |  | 
CCN(CC)CCOc1ccc(/C(=C(\Cl)c2ccccc2)c2ccccc2)cc1 | 9.44 µM (active) and 8.2 µM (active) | 10.6 µM (active) and 10.3 µM (active) | 7.31 µM (active) |  | 
CN1C(CCl)Nc2cc(Cl)c(S(N)(=O)=O)cc2S1(=O)=O (stereo not given) | inactive | inactive | inactive |  | 
N#C/C(=C(/N)Sc1ccc(N)cc1)c1ccccc1C(F)(F)F | 10.5 µM (active) | 7.42 µM (active) | inactive |  | 
C=CC(=O)Nc1cccc(C)c1Nc1ncc2cc(-c3c(Cl)c(OC)cc(OC)c3Cl)ccc2n1 | 1.03 µM (active) | 1.46 µM (active) | 3.55 µM (active) |  | 
COCCOC(=O)C1=C(C)NC2=C(C(=O)CC(c3ccccc3OC)C2)C1c1cccc(O)c1 (stereo not given) | 2.95 µM (active) and 4.11 µM (active) |  |  | inactive | inactive
COC(=O)c1ccc([C@H]2c3[nH]c4ccccc4c3C[C@H](C(=O)OC)N2C(=O)CCl)cc1 | 0.235 µM (active) | 0.525 µM (active) | 0.0891 µM (active) |  | 
